In PubChem BioAssay AID686978 (National Center for Advancing Translational Sciences (NCATS), 2013):
Values joined by “and” are separate entries in the source; they are usually repeats but may differ in a detail not shown here. Equal entries are not always repeated. The whole screen tested about 420,000 compounds, of which about 64,000 (15%) were called active. Inconclusive results (about 27%) are left out. The call rests on the fitted dose curve; in most records, active means well fitted inhibition curve with a large enough effect; inconclusive means small, poorly fitted or top-dose-only effect; inactive means flat fitted curve, though single readings scatter. Only a selection was taken, and actives are over-represented in it overall.

Experiment: qHTS for Inhibitors of human tyrosyl-DNA phosphodiesterase 1 (TDP1): qHTS in cells in absence of CPT; further: nearly all actives have a fitted effect of over 55% in size
Settings: DT40 Tdp1-/- hTDP1 cells, no CPT, ATP luminescence, 48 h; series mostly up to 46.2 µM; activity change, negative = growth inhibition: at the top concentration
Excerpt: Human tyrosyl-DNA phosphodiesterase 1 (TDP1) is a novel repair gene, and we propose to use it as a new target for anticancer drug development. TDP1 is not an essential protein, but under treatment with topoisomerase I poison (camptothecin: CPT), TDP1 works as a critical factor for cell survival. To directly identify novel TDP1 inhibitors active in a cellular environment, we have knocked-out the Tdp1 gene in chicken DT40 cells (Tdp1-/-) and generated a complemented counterpart cells that contains a stable transfection of the human TDP1 gene (Tdp1-/-;hTDP1 cells). For the primary screen, Tdp1-/-;hTDP1 cells will be exposed to small molecules in the presence or absence of CPT, and their growth kinetics will be evaluated after 48 hours by measuring ATP activity. […] The hit compounds will then be evaluated in the presence or absence of CPT using Tdp1-/- cells. […] In tertiary assays, biochemical gel-based assays will be used to assess whether the hit compounds specifically target TDP1.
To this end, we have screened this cell line against the MLSMR in two primary screens. In one screen we add CPT and in the other we screen in the absence of CPT; this AID represents the screen where CPT was absent.
NIH Chemical Genomics Center [NCGC]
NIH Molecular Libraries Probe Centers Network [MLPCN]
Assay Submitter (PI): Yves Pommier, NCI
DT40-hTDP1 cells without 20 nM Camptothecin (add 20 microL of DMSO in 1 L of cell culture medium) were dispensed at 400 cells/5microL/well in tissue culture treated 1536-well white wall/solid bottom assay plates (Greiner Bio-One North America, NC, U.S.A.) using a Multidrop Combi 8 channel dispenser (Thermo Fisher, Waltham, MA, USA). 23 nL compounds and controls were transferred using the pin tool (Kalypsys, San Diego, CA, USA) to the assay plates. The assay plates were then incubated at 37 masculineC for a minimum 48 hr. Three microL of Cell Titer Glo solution was added to the plates and incubated at RT in dark for 30 min. Luminescence was read using ViewLux (Perkin Elmer) with 1 sec exposure slow speed, high gain and 2x binning.
On the % scale 0 is the no-effect control and ±100 the full control effect; potency means the concentration at half of the fitted maximal effect.

SMILES | activity change, negative = growth inhibition | Potency
CC12CN3CC(C)(CN(C1)C3c1cccs1)C2 (stereo unspecified) | -6.5% (inactive) | 
COCCNC(=O)CN1C2CCC1CC(O)(c1cccnc1)C2 (stereo unspecified) | -16.8% (inactive) | 
CN1CCN(C(=O)O[C@@H]2c3nccnc3C(=O)N2c2ccc(Cl)cn2)CC1 | -14.9% (inactive) | 
CCCCCn1c(=O)c(C(=O)NCc2ccccc2)c(O)c2ccccc21 |  | 6.51 µM (active)
CCN1C(=O)NC(=O)C2(CCCC2)C1=O | -4.11% (inactive) | 
O=c1c2ccccc2nc(-c2ccccc2)n1-c1ccccn1 | -2.29% (inactive) | 
COP(=O)(NS(=O)(=O)c1ccccc1)OC | 10.3% (inactive) | 
COc1ccccc1CNC(=O)Cn1c(=O)oc2cc(Cl)ccc21 |  | 18.4 µM (active)
Cc1nc2ccccc2c(=O)n1-c1ccc(Cl)cc1Cl |  | 23.1 µM (active)
COC(=O)C1=C(c2cc3ccccc3s2)C[C@@H]2CC[C@H]1N2C(=O)NCCO | -0.15% (inactive) | 
c1ccc2sc(C3CCCNC3)nc2c1 (stereo unspecified) | -13% (inactive) | 
O=[N+]([O-])c1cnc2ccc3ccccc3c2c1 | -17.9% (inactive) | 
Cc1cc(C(=O)OCC(=O)Nc2c(F)cccc2F)c(C)n1C1CC1 | 2.09% (inactive) | 
CC(C)C(N)C(=O)OCCOCn1cnc2c(=O)[nH]c(N)nc21 (stereo unspecified) |  | 4.11 µM (active)
COc1cccc(OC)c1C(=O)NC(=S)N1C[C@H]2C[C@H](C1)c1cccc(=O)n1C2 | 0.63% (inactive) | 
Cc1ccc(-n2c(O)c(C=NCC3CCCO3)c(=O)[nH]c2=O)c(C)c1 (stereo unspecified) | -4.24% (inactive) | 
CNCC[C@H](Oc1ccc(C(F)(F)F)cc1)c1ccccc1 |  | 8.41 µM (active) and 14.6 µM (active)
CCC/C(=N\O)c1c[nH]c2ccccc12 | -19.1% (inactive) | 
CCCCCn1c(=O)c(C(=O)NCc2ccccn2)c(O)c2ccccc21 |  | 20.6 µM (active)
COP(=O)(OC)C(NC(=O)c1ccc(C)cc1)C(Cl)(Cl)Cl (stereo unspecified) | 4.88% (inactive) | 
O=C(CCCn1c(=O)[nH]c2cc(Cl)ccc2c1=O)N1CCC2(CC1)OCCO2 | -6.95% (inactive) | 

SMILES | activity change, negative = growth inhibition | Potency
CCOC(=O)CC(SP1(=S)OCC2(CCCCO2)C(C2CCCCO2)O1)C(=O)OCC (stereo unspecified) |  | inactive
O=C(N/N=C/c1ccc([N+](=O)[O-])o1)c1cc([N+](=O)[O-])cc([N+](=O)[O-])c1O | -54% (inactive) | 
CN(C)/C=C(\C=[N+](C)C)c1[nH]ncc1[N+](=O)[O-] | 7.97% (inactive) | 
C[C@]12CCCCC1=CC(=O)C1C2CC[C@@]2(C)C1C[C@@H](F)[C@@H]2O (stereo partly specified) |  | 16.4 µM (active)
CC(=O)c1c(O)c(C)c(O)c(Cc2c(O)c3c(c(C(=O)/C=C\c4ccccc4)c2O)OC(C)(C)C=C3)c1O |  | 13.3 µM (active)
OC1/C(=C/c2ccc(C(F)(F)F)cc2)N2CCC1CC2 (stereo unspecified) | -13% (inactive) | 
O=C(Cc1ccc(Cl)cc1)NCCN1CCN(C(=O)Cc2ccc(Cl)cc2)CC1 | -19.8% (inactive) | 
CC(C)=C[C@@H]1[C@@H](C(=O)OCc2coc(Cc3ccccc3)c2)C1(C)C | -4.94% (inactive) | 
CCN(CC)CCOC(=O)c1cc2cc(COC)ccc2o1 | 2.59% (inactive) | 
Fc1ccc(C(OCCN2CCN(C/C=C\c3ccccc3)CC2)c2ccc(F)cc2)cc1 |  | 6.68 µM (active)
ClCCN(CCCl)c1ccc(C=Nc2ccc(/C=C/c3ccnc4ccccc34)cc2)cc1 |  | 11.2 µM (active)
COc1ccc(-n2c(O)c(C(C)=Nc3ccc4c(c3)CCC4)c(=O)[nH]c2=O)cc1 | -28.5% (inactive) | 
CC1=CC(=Cc2sc3ccccc3[n+]2C)C=C(C)O1 |  | 0.0164 µM (active)
Clc1cccc(Cl)c1Cl | 11.4% (inactive) | 
CN1CCC(OC(=O)c2cccc(F)c2)CC1 | -23.6% (inactive) | 
COC(=O)C(c1ccccc1)N1CCCCCC1 (stereo unspecified) | -0.202% (inactive) | 
C[C@]12CCC3C(CC[C@H]4C[C@@H](O)CC[C@]34C)C1CC[C@@H]2O (stereo partly specified) | 4.7% (inactive) | 
CC(=O)Cc1ccc(OC(C)C)cc1 | -10.7% (inactive) | 
CCCCCCCCCCCCn1ccc(=N)cc1 |  | 0.411 µM (active)
CCOC(=O)CC1=C(C(=O)OCC)C2(C(=O)N1)C(C(=O)OC)=C(N)Oc1ccccc12 (stereo unspecified) | 0.689% (inactive) | 
CN(Cc1cccc2ncccc12)C(=O)c1cnn(-c2nccc(-c3ccccc3F)n2)c1C1CC1 |  | 3.66 µM (active)

SMILES | activity change, negative = growth inhibition | Potency
CCCCC(=O)N/N=C/c1c(O)n(CCC2=CCCCC2)c(=O)[nH]c1=O |  | 25.9 µM (active)
Cc1ccc(NC(=O)CN(C)CC(=O)Nc2cccc(F)c2)cc1[N+](=O)[O-] |  | 1.16 µM (active)
O=C(COC(=O)Cc1ccccc1)Nc1ccc(F)cc1 | 1.09% (inactive) | 
CCN1C[C@]2(COC)C(O)C[C@H](OC)[C@@]34C5C[C@]6(O)C(OC)C(O)[C@](OC(C)=O)(C5C6OC(=O)c5ccccc5)C(C(OC)C23)C14 (stereo partly specified) | 2.58% (inactive) | 
COC(=O)C1=C(c2ccccc2)C[C@@H]2CC[C@H]1N2C(=O)NCc1ccco1 | -23.1% (inactive) | 
COc1ccc(-c2nc(CS(=O)CC(=O)N3CCC4(CC3)OCCO4)c(C)o2)cc1 (stereo unspecified) | 2.45% (inactive) | 
CNC(=O)Nc1ccc(C(O)(C(=O)OC)C(F)(F)F)cc1 (stereo unspecified) | -2.08% (inactive) | 
c1csc(CN2CC3(CCNCC3)C2)n1 | -19.2% (inactive) | 
CNP1(NC)=Nc2nn(-c3ccccc3)c(N)c2C(c2ccccc2)=N1 | -8.1% (inactive) | 
C[C@]12CCC3C(CC[C@H]4[C@H](O)[C@H](O)CC[C@]34C)C1CCC2=O (stereo partly specified) |  | 13 µM (active)
CCC(=NCc1ccco1)c1c(O)n(Cc2ccccc2)c(=O)[nH]c1=O | -23.7% (inactive) | 
CN(C)C(=O)Oc1ccc2c(c1)O/C(=C\c1ccccc1)C2=O |  | inactive
CC1CCC(N(C)C2CCN(C)CC2)CC1 (stereo unspecified) | -18.5% (inactive) | 
COc1ccc(C(=O)C2CCCN(Cc3ccc(C)s3)C2)cc1OC (stereo unspecified) |  | 14.6 µM (active)
CCN1CCN(C(=O)Cc2coc3cc(C)cc(C)c23)CC1 | -10.5% (inactive) | 
CCN(CC)C(=O)c1ccc(NC(=O)c2cc(-n3cnnc3)ccc2Cl)cc1 | -6.17% (inactive) | 
C=CCSSCC=C |  | inactive
O=C(O)COc1ccccc1/C=C1\C(=O)NC(=O)N(CCC2=CCCCC2)C1=O | 0.529% (inactive) | 
Cc1ccc([C@H]2C[C@H](O)[C@@H](n3cc(COC(=O)c4ccccc4)nn3)CN2CC2CCCCC2)cc1 |  | 20.6 µM (active)
